Shown are actives, neighbours in structure and some others; about 5.8% of the full set was active somewhere.
12-LOX inh: blocks human arachidonate 12S-lipoxygenase; actives 1.1% (n = 580,000); purified 12hLO, xylenol orange hydroperoxide absorbance; Potency, µM (titrated, usually from 108 µM), for inactives: at the highest dose activity change, negative = inhibition, hits mostly inhibitors; further: on the % scale 0 is the no-effect control and ±100 the full control effect
Target sequence (P18054 whole entry, looked up): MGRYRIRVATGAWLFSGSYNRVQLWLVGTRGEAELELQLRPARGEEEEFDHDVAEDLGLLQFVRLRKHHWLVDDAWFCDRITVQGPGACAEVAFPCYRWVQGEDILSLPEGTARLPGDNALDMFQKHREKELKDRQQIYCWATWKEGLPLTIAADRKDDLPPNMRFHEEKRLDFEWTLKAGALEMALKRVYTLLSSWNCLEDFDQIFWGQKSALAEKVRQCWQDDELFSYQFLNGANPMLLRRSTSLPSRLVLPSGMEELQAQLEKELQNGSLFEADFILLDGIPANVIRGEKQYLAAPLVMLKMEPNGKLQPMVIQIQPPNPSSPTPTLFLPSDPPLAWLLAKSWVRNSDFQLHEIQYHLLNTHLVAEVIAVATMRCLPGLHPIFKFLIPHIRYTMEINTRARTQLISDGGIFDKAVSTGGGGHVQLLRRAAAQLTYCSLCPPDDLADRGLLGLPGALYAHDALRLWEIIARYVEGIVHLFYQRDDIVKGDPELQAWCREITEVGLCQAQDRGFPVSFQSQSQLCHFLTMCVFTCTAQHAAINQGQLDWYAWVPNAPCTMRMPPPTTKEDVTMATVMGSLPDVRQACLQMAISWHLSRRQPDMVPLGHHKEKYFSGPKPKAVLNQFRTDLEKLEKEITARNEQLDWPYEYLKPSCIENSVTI
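Purified human 12hLO at 150 nM in 25 mM Hepes, 0.01% Triton X-100, pH 7.0, preincubated 15 min at room temperature with compound. Reaction started with 40 uM arachidonic acid, 30 min at room temperature. Hydroperoxide measured by Fe-xylenol orange, 573/405 nm absorbance ratio.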
SW480 rerep: inducers of DNA re-replication in SW480 colon cancer cells | SW480 DNA re-replication, Hoechst DNA content imaging, 48 h | Potency, µM (series often up to 46.1 µM), for the others: at the highest dose re-replication activation, usual class: activators | actives 1.8% (n = 340,000) | AID 624297; further: % of control where 0% means no effect; nearly all actives have a fitted effect of over 55% in size
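SW480 cells exposed to compounds for 48 hr at 37 C, 5% CO2, then Hoechst-stained 40 min. Nuclear DNA content imaged by fluorescence scanning (405 nm excitation, 500-530 nm emission); re-replication scored as increased high-intensity nuclei.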
PINK1 expr mod: changes PINK1 expression. PINK1 immunofluorescence, high-content cytometry, 24 h. Potency, µM (titrated, usually from 76.6 µM), for inactives: at the highest dose activation (PINK1 increase), actives largely listed as activators. actives 0.2% (n = 410,000); active means well fitted activation curve with a large enough effect; inconclusive means small, poorly fitted or top-dose-only effect; cell line not stated here; further: % of control where 0% means no effect; nearly all actives have a fitted effect of over 65% in size
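Stable cell line, 250 cells/well, 12 h attachment; compounds pinned at 5 concentrations, 24 h; CCCP control. Fixed with nuclear dye, primary antibodies 12 h at 10 degrees C, secondary plus cell stain; laser-scanning cytometer read.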
KB-3-1 tox: KB-3-1 parental cell cytotoxicity | KB-3-1 viability, CellTiter-Glo ATP luminescence, 72 h | actives 1.4% (n = 400,000) | Potency, µM (series often up to 46.1 µM), usual class: cytotoxic; further: on the % scale 0 is the no-effect control and ±100 the full control effect; nearly all actives have a fitted effect of over 60% in size
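Luminescent ATP read-out (CellTiter-Glo) measures survival of drug-naive KB-3-1 cells after 72 h compound exposure at 37 °C. Titration series was screened from lowest to highest concentration, with DMSO vehicle plates as background controls.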
KB-V1 cytotox: kills drug-selected multidrug resistant KB-V1 cells | KB-V1 MDR cells viability, CellTiter-Glo, 72 h | Potency, µM (series often up to 46.1 µM), actives largely listed as cytotoxic | actives 3.4% (n = 400,000) | AID 1347076; further: on the % scale 0 is the no-effect control and ±100 the full control effect; nearly all actives have a fitted effect of over 60% in size
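KB-V1, DMEM (no phenol red) + 10% FBS; cpd pin-transferred, titration series; 72 h, 37 degrees C; CellTiter-Glo, luminescence. Data normalized, curve-fit.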
MCF10A rereplic: induces DNA re-replication in MCF 10a normal breast cells; MCF 10A DNA re-replication, Hoechst nuclear intensity, 48 h; Potency, µM (highest dose often 46.1 µM), inactives show at the highest dose activity, positive = re-replication, most hits filed as activators; actives 2.9% (n = 350,000); AID 624296; further: % of control where 0% means no effect; nearly all actives have a fitted effect of over 50% in size
* hit, by the source's call; i = inactive; ? = inconclusive; . = not tested or not shown; ! = not active in a repeat; [ ] = another dose, or the depositor's remark. Unless noted, the call rests on the fitted dose curve; in most records, active means well fitted curve in the direction sought with a large enough effect; inconclusive means small, poorly fitted or top-dose-only effect, or another doubt; inactive means no such curve, though single readings can be large; an effect the other way counts as inactive or inconclusive. Potency means the concentration at half of the fitted maximal effect.

SMILES	12-LOX inh	SW480 rerep	PINK1 expr mod	KB-3-1 tox	KB-V1 cytotox	MCF10A rereplic
O=C1CC2(CCCCC2)C(=O)N1Cc1ncc(-c2ccccc2)o1	14%	.	.	.	.	.
Nc1ccc(S(=O)(=O)NCC(=O)OCCOc2ccccc2)cc1[N+](=O)[O-]	?	-67%	2%	i	i	15µM*
CCCOc1ccc(C(=O)N2CCC(c3nc4ccccc4s3)CC2)cc1	-27%	.	0%	i	i	.
COc1ccc(NS(=O)(=O)c2ccc3c(c2)[C@H]2C=CC[C@H]2[C@@H](c2ccc(C(=O)O)cc2)N3)cc1	28µM*!	-7%	0%	i	?	-2%
O=C(/C=C/c1ccc(Br)cc1)N1CCN(c2cccc(C(F)(F)F)c2)CC1	-23%	9%	20%	?	?	13µM*
O=C1NC[C@H](Cc2ccc(O)cc2)N(C[C@@H]2CCCN2C[C@H](Cc2ccccc2)N2C[C@H](Cc3ccc(O)cc3)N(CC3CCCCCC3)C(=O)C2=O)C1=O	25µM*	.	5%	i	i	.
CC1=NN(C(=O)c2ccc(Cn3nc(C)cc3C)o2)C(O)(C(F)(F)F)C1 (stereo unspecified)	11%	3.7µM*	6%[38.3 µM]	i	i	2.3µM*
Cc1c(Cc2ccccc2)c(=O)n2c([nH]c3ccccc32)c1C#N	-17%	-16%	?	?	13µM*	14%
O=C(c1c(O)c2ccccc2oc1=O)C1CCCCC1	0%	7%	4%[38.3 µM]	?	15µM*	?
Cn1c(CCN2CCOCC2)nc2cc(NC(=O)COc3ccccc3)ccc21	-1%	-6%	-2%	i	i	2%
O=[N+]([O-])c1ccc2[nH]c(=S)sc2c1	?	-1%	?	?	12µM*	?
Cc1ccc(N(CC(N)=O)C2SC(=O)N(Cc3ccccc3)C2=O)cc1 (stereo unspecified)	18%	?	1%[38.3 µM]	i	i	21µM*
Cc1cccc(C)c1-n1nnnc1-c1nc2cc(Br)ccc2[nH]c1=O	?	.	2%	i	i	.
C=CCN1C(=O)C2C3CC(=O)C(c4ccccc43)C2C1=O (stereo unspecified)	2%	5.2µM*	1%	i	i	10%
CC1=C(C(=O)OCC2CCCO2)C(c2ccccc2)C2=C(CCCC2=O)N1 (stereo unspecified)	-28%	24%	-1%	i	i	-9%
COC(=O)c1ccccc1NC(=O)c1ccc(COc2cccc3ccccc23)o1	45µM*	-5%	6%	i	i	?
COc1cccc(OC)c1C(=O)NCCc1c[nH]c2ccccc12	38%	.	.	.	.	.
COc1cc(CNC(=O)c2nc(-c3ccccc3)oc2C)cc(OC)c1OC	5%	.	.	.	.	.
Cn1c(COc2cc(Cl)ccc2Cl)n[nH]c1=S	50µM*	.	.	.	.	.
O=C(CSc1nc2ccccc2o1)Nc1ccc2ccccc2c1	-3%	.	.	.	.	.
COc1ccc(C(=O)NCCn2cc(SCC(=O)NCc3ccco3)c3ccccc32)cc1	-10%	?	-2%	16µM*	?	-22%
CCOc1cc(C(=O)OCC(=O)Nc2ccc(F)c(Cl)c2)ccc1OCC(=O)N1CCCCC1	-12%	.	.	.	.	.
Cc1cccc(NC(=O)CN(C)C(=O)C2CCN(c3ccc(C#N)cn3)CC2)c1C	-20%	.	.	.	.	.
CCN(CC)CCCNC(=O)c1ccc(-c2nc(CN3CCc4ccccc43)c(C)o2)cc1	?	.	0%	?	?	.
O=S(=O)(Nc1cccc2c1CCCC2)c1ccc(Cl)cc1	?	-77%	7%	?	?	16µM*
SMILES	12-LOX inh	SW480 rerep	PINK1 expr mod	KB-3-1 tox	KB-V1 cytotox	MCF10A rereplic
CN1C/C(=C\c2ccc(N3CCOCC3)cc2)C(=O)/C(=C/c2ccc(N3CCOCC3)cc2)C1	-4%	?	7%	?	21µM*	18µM*
O=C(O)c1ccc(/C=C/C(=O)c2ccc(Br)cc2)cc1	3%	.	.	.	.	.
CCOc1ccc2nc(SCC(=O)N3CCN(S(=O)(=O)c4ccccc4)C3)[nH]c2c1	26%	.	.	.	.	.
CC(OC(=O)c1ccc2c(c1)OCO2)C(=O)NC1CCCCC1C (stereo unspecified)	-27%	-10%	6%	i	?	2%
CCOC(=O)c1ccc(Oc2coc3cc(OCc4ccccc4)ccc3c2=O)cc1	-5%	.	.	.	.	.
Cc1ccc(NS(=O)(=O)c2ccc(C(=O)N3CCN(S(=O)(=O)c4ccccc4)CC3)cc2)cc1	?	26µM*	0%	?	?	7%
CCC(C)C(=O)OCCc1ccccc1 (stereo unspecified)	-11%[176 µM]	.	.	.	.	.
Cc1cc(C)n(CC(O)COc2ccc(Cl)cc2Cl)n1 (stereo unspecified)	4%	24%	0%	?	10µM*	2%
CN(C)c1ccc(S(=O)(=O)NCC(=O)NCCC2=CCCCC2)cc1[N+](=O)[O-]	0%	0%	2%	i	18µM*	-3%
CCCC(C)NC(=O)CN(c1ccccc1)S(=O)(=O)N(C)C (stereo unspecified)	35%	.	.	.	.	.
Cc1nn(CC(=O)N2CCCCCC2)c(C)c1S(=O)(=O)NC(C)(C)C	-16%	.	.	.	.	.
COc1ccc(S(=O)(=O)N2CCOCC2)cc1NC(=O)Cc1sc(C)nc1-c1ccc(F)cc1	-19%	4%	-1%	?	12µM*	3%
N#Cc1c(-c2ccc(F)cc2)c2c([nH]c1=O)-c1ccccc1OC2	?	6.5µM*	6%	i	i	4.1µM*
Cc1sc(-c2nc(-c3cccc(F)c3)no2)cc1S(=O)(=O)N1CCC(C)CC1	2%	.	.	.	.	.
COc1cc(-c2noc(C)c2/C=C/c2cccc([N+](=O)[O-])c2)cc(OC)c1OC	?	?	0%	2.9µM*	5.8µM*	?
CCOC(=O)c1[nH]c(C)c(C(=O)OCC(=O)NCc2ccc(Cl)cc2)c1C	223%	-2%	2%	i	i	0%
O=S(=O)(c1ccc2c(c1)CCO2)N1CCN(Cc2ccccc2)CC1	19%	.	.	.	.	.
Cc1c(Cl)ccc2c(C(O)CBr)cc(-c3ccccc3)nc12 (stereo unspecified)	?	?	1%	i	i	21µM*
CC1CCC(C(C)C)C(OC(=O)Cn2c(-c3ccc(Br)cc3)[n+](C)c3ccccc32)C1 (stereo unspecified)	?	?	-2%	18µM*!	?	?
O=C1C(n2ccc3ccccc32)c2ccccc2N1Cc1ccc(C(F)(F)F)cc1 (stereo unspecified)	32µM*	.	.	.	.	.
O=C(CN1CCN(c2ccc(O)cc2)CC1)Nc1cc([N+](=O)[O-])ccc1Cl	-30%	2%	-3%	i	8.2µM*	-2%
C[C@@H]1CN([C@H](C)CO)C(=O)c2cccc(NC(=O)NC3CCCCC3)c2O[C@@H]1CN(C)C(=O)Nc1ccc(C(F)(F)F)cc1	.	?	6%	?	i	?
Cc1ccc(SCC(=O)Nc2ccc(-c3nc4ccccc4[nH]3)cc2)cc1	-19%	8%	?	i	i	13µM*
Cc1cnc(Nc2nc3ccccc3o2)nc1C(=O)Nc1cccc(C(F)(F)F)c1	14%	?	?	16µM*	15µM*	?
